PubChem BioAssay (EPA / NIEHS)
Results filed as inconclusive are left out. Activity calls are given as the source filed them. How the source made its calls: active means hit-call score of the fitted dose curve at least 0.9, where 1 is the maximum; inconclusive means response in the unintended direction; inactive means score below 0.9.

Each compound was assayed on guinea pig Atrionatriuretic Peptide Receptor A (ANPA), gene 100135578 (assay: NVS_GPCR_gANPA: NovaScreen (NVS) G Protein-Coupled Receptor Assay for guinea pig Atrionatriuretic Peptide Receptor A (ANPA) (AID 2283291)).
Experimental: NVS_GPCR_gANPA is a biochemical, single-readout assay that uses extracted gene-proteins from Guinea pig cerebellar membranes in a tissue-based cell-free assay. Measurements were taken 1 hour after chemical dosing in a 96-well plate.NVS_GPCR_gANPA is one of one assay component(s) measured or calculated from the NVS_GPCR_gANPA assay. It is designed to make measurements of radioligand binding, a form of binding reporter, as detected with scintillation counting signals by Filter-based radiodetection technology.Data from the assay component NVS_GPCR_gANPA was analyzed into 1 assay endpoint. This assay endpoint, NVS_GPCR_gANPA, was analyzed in the positive analysis fitting direction relative to DMSO as the negative control and baseline of activity. Using a type of binding reporter, loss-of-signal activity can be used to understand changes in the binding as they relate to the gene Nppa. Furthermore, this assay endpoint can be referred to as a primary readout, because the performed assay has only produced 1 assay endpoint. To generalize the intended target to other relatable targets, this assay endpoint is annotated to the lyase intended target family, where the subfamily is guanylyl cyclase.
Binding assays used specific radioligands (tritiated, iodinated) with non-radioactive competitive displacement ligands in agonist or antagonist protocols (as indicated) and various reference compounds and inhibitors to titrate specific binding to receptors and transporters. Most enzyme assays (CYPs, kinases, phosphatases, proteases, HDACs) used recombinant protein and specific substrates (fluorescence mostly, some colorimetric and radioactive) and inhibitors, followed by a biochemical separation of substrate and product. All assays for the biochemical HTS were initially run in duplicate at a single concentration (10 uM for CYP450 assays and 25 uM for all others). Assay-chemical combinations meeting a pre-defined threshold (e.g., 30% inhibition and other criteria defined below) were then run in singleton concentration-response format with maximum concentration of 20 uM for CYPs and 50 uM for all others. Each assay was run with positive and negative controls, and concurrent controls on every plate. The follow-up (secondary) screen tested active chemical-pairs in concentration series, as well as a few additional assays not tested in the primary screen, some selected negative inactives, and several cases re-run in the concentration series for confirmatory purposes.

SMILES | outcome | AC50
CC(=O)c1ccccc1 | inactive | –
Cc1nccn1-c1ccc(Sc2cccc(C3(C(N)=O)CCOCC3)c2)cc1 | inactive | –
Clc1cc(Cl)c(Cl)cc1Cl | inactive | –
Cc1cc(C)c(O)c(C)c1 | inactive | –
CCCCCCCCCC | inactive | –
CC(C)(C)c1ccccc1 | inactive | –
COCC(C)O (stereo not given) | inactive | –
CCCCCCCCCCCCCCCCO | inactive | –
COCc1nnc(-c2ccc[n+]([O-])c2)n1-c1c(Cl)c(Cl)cc2[nH]c(=O)c(=O)[nH]c12 | inactive | –
CCCCCCC(C)OC(=O)COc1nc(F)c(Cl)c(N)c1Cl (stereo not given) | inactive | –
CC(C)(c1cc(Br)c(O)c(Br)c1)c1cc(Br)c(O)c(Br)c1 | inactive | –
O=C(OCCCCCCOC(=O)c1ccccc1)c1ccccc1 | inactive | –
Oc1ccc2c(c1)OC[C@@H](N1CCC(O)(c3ccc(F)cc3)CC1)[C@H]2O | inactive | –
CN(C[C@@H](CC[N+]12CCC(C3CCCCC3)(CC1)CC2)c1ccc(Cl)c(Cl)c1)C(=O)c1cc(C(F)(F)F)cc(C(F)(F)F)c1 | – | 42.3 µM (active)
CCc1cccc(CC)c1N | inactive | –
